# Shiga toxin inh: blocks Shiga toxin action in Vero cells. inhibition, % at 38.7 µM. 9.2% of 290,000 active. Vero cells, Shiga toxin protein synthesis inhibition reporter. AID 2315; in the data active = inhibition mostly above about 28%, no sharp cut-off; inactive = mostly below about 43%; also: 0% is about no effect
# Pf growth 48h: P. falciparum growth inhibition at 48 hours (one generation); Potency, µM (doses to about 28.7 µM), for the others: at the top dose activity change, negative = inhibition, actives largely listed as inhibitors; 5.9% of 310,000 active; P. falciparum luciferase growth in erythrocytes, 48 h; also: potency is read from the fitted curve at half-maximal effect; % is scaled to controls: 0 for no effect and ±100 for the full control effect
#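 Parasite viability was followed by luminescence of a genomically integrated firefly luciferase. Cultures held 0.1% parasitemia at 2% hematocrit (final), incubated under 5% CO2 at 37 C.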
# HCV inhibitor: blocks hepatitis C virus | Huh7.5.1 HCVcc-Cre infection, luciferase reporter, 44 h | Potency, µM (highest dose often 41.8 µM), without a hit: top-dose activity change, negative = inhibition, usual class: inhibitors | 3.4% of 340,000 active | AID 651820; also: potency is read from the fitted curve at half-maximal effect; % is scaled to controls: 0 for no effect and ±100 for the full control effect
#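 Luciferase read-out (15 sec integration) after a 15 min room-temperature substrate step quantifies HCVcc-Cre infection. Cells, 1,000 per well, had compound added 4 h post-plating, then virus at ~0.5 moi, and were cultured 44 h.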
# Pf growth 96h: inhibits malaria parasite growth, 96 h | Potency, µM (doses to about 28.7 µM), inactives show top-dose activity change, negative = inhibition, hits mostly inhibitors | P. falciparum luciferase reporter growth, 96 h | AID 504834 | 6.9% of 320,000 active; also: potency is read from the fitted curve at half-maximal effect; % is scaled to controls: 0 for no effect and ±100 for the full control effect
#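 Compounds incubated with erythrocytes infected by luciferase-expressing P. falciparum (2% hematocrit, 0.05% parasitemia final) for 96 hours, 37 C in 5% CO2. Growth inhibition scored as decreased luciferase luminescence.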
# Cycloheximide cs: counter-screen for Shiga toxin inhibitors: cycloheximide protein synthesis inhibition | cell reporter, cycloheximide protein synthesis inhibition counterscreen | max response, % | 12% of 300,000 active; in the data active = max response mostly above about 13%, no sharp cut-off; inactive = mostly below about 14%; also: read at 38.3 µM for the half of the compounds with a filed dose; 0% is about no effect
# AMA1 RON2 block: disrupts binding of P. falciparum AMA1 to RON2; AlphaScreen AMA1-biotinylated RON2 peptide binding; Potency, µM (highest dose often 58.2 µM), for the others: top-dose activity change, negative = inhibition, usual class: inhibitors; 0.2% of 360,000 active;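 also: potency is read from the fitted curve at half-maximal effect; 0% = vehicle wells and -100% = peptide control; nearly all actives have a fitted effect of over 45% in size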
#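 AMA1 (3D7) with his tag at 25 nM final met compounds first, then biotinylated RON2 peptide at 25 nM; detection used donor plus acceptor beads, 10 µg/mL apiece, read by AlphaScreen after 30 min at room temperature.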
# An asterisk follows results filed as active; i = inactive; ? = inconclusive; nt = no result given; [ ] = remark or other dose. Hits are enriched below; roughly 21% of the tested compounds scored in any of these assays. Unless noted, calls follow the shape of the dose curve; as a rule, active = well fitted curve in the direction sought with a large enough effect; inconclusive = small, poorly fitted or top-dose-only effect, or another doubt; inactive = no such curve, though single readings can be large; an effect the other way counts as inactive or inconclusive.
SMILES,Shiga toxin inh,Pf growth 48h,HCV inhibitor,Pf growth 96h,Cycloheximide cs,AMA1 RON2 block
O=C(Nc1cc(Cl)cc(Cl)c1)N1CCCC1,9,-95%,1%,?,11,2%
O=C(O)CC(NC(=O)CC(c1ccccc1)c1ccccc1)c1cccc([N+](=O)[O-])c1 (centres undefined),0,19%,16%,2%,-1,-3%
O=C(NCCCN1CCCCCC1)c1ccc2c(Cl)c3c(nc2c1)CCCC3,-16,?,0.63µM*,47%,-3,-27%
COc1cc(C(CCN2CCOCC2)c2c(OC)cc(OC)c3ccc(=O)oc23)cc(OC)c1OC (centres undefined),-16,nt,nt,nt,-4,nt
Cc1cccc(N2CCN(C(=O)CCC(=O)N3CCOc4ccc(Cl)cc43)CC2C)c1 (centres undefined),1,-6%,?,9.3µM*,-2,-29%
CN1CCN(C(=O)/C=C/c2cccc(Cl)c2)CC1,20,-5%,1%,0%,17*,-1%
COc1ccc(OC)c(C(O)c2coc3ccc(O)c(CN(C)C)c23)c1 (centres undefined),-3,0%,3%,180%,-4,-3%
CCOc1ccc2cc(C3CC(c4ccco4)=NN3S(=O)(=O)c3ccccc3)c(Cl)nc2c1 (centres undefined),68*,15µM*,-26%,13µM*,19*,-10%
CN(C)CCNC(=O)c1ccc(-c2cnn(C)c2)c2ccoc12,nt,nt,nt,nt,nt,-3%
Nc1nn2cc(-c3ccc(Br)cc3)nc2c2ccccc12,125*,-38%,?,80%,62*,0%
NCCCC[C@H](NC(=O)[C@@H](Cc1ccccc1)NC(=O)[C@H](Cc1c[nH]c2ccccc12)NC(=O)[C@@H](CCCCN)NC(=O)[C@@H](Cc1c[nH]c2ccccc12)NC(=O)[C@@H](N)Cc1cnc[nH]1)C(N)=O,-7,nt,nt,nt,-8,nt
O=C(CN(Cc1ccco1)S(=O)(=O)c1cccs1)Nc1ccccc1C(F)(F)F,42*,-6%,-13%,?,24*,-1%
CCCCc1ccc(NC(=S)N2CCN(C(=O)OCC)CC2)cc1,21,?,-24%,0%,-1,14%
CCC(C)c1ccc2oc(-c3ccc(NC(=O)Cn4cnc5c(=O)n(C)c(=O)n(C)c54)cc3)nc2c1 (centres undefined),154*,57%,?,?,58*,-12%
CC(=O)Oc1ccc(OC(C)=O)c2c1CC1(C)OC1(C)C2 (centres undefined),nt,nt,nt,nt,nt,-9%
O=C(c1ccccc1)c1c[nH]c2cc3c(cc2c1=O)OCO3,23,-3%,-8%,?,-1,nt
COc1cc(CNc2ccc(N3CCCCC3)cc2)ccc1OCC(=O)NC(C)(C)C,40*,8%,10µM*,5.2µM*,13*,?
CCn1c(SCC(=O)N2CCc3ccccc32)nnc1-c1ccncc1,-14,4%,1%,58%,-3,5%
COc1ccc(C(=O)Nc2ccc(NC(=O)C3CC3)nc2)cc1,-8,9%,3%,10µM*,-6,15%
Cc1ccccc1C(=O)N1CCC(C(=O)OCc2ccccn2)CC1,nt,nt,15%,nt,nt,-12%
CCOC(=O)N1CCc2c(sc3c2c(=O)n(Cc2ccccc2)c(=O)n3Cc2ccccc2F)C1,-10,2.6µM*,7%[8.37 µM],?,-1,-14%
COC(=O)Cc1ccc(NC(=O)c2ccc(NC(=O)c3ccco3)cc2)cc1,25,-5%,?,?,8,-4%
COc1ccc(/C=C/C(=O)NC(=S)NNC(=O)c2cc(OC)c(OC)c(OC)c2)cc1,-4,15µM*,-28%,?,8,97%
CC1CCCCC1NC(=O)COC(=O)c1ccc2c(c1)OCCO2 (centres undefined),nt,5%,-20%,22%,nt,-3%
COc1ccc(OC)c2c1sc(=NC(=O)C(C)(C)C)n2C,-3,nt,10µM*,5%,-1,-7%
SMILES,Shiga toxin inh,Pf growth 48h,HCV inhibitor,Pf growth 96h,Cycloheximide cs,AMA1 RON2 block
COc1ccc(C(=O)C2CCCN(C(=O)c3csc(SC)n3)C2)cc1F (centres undefined),nt,nt,nt,nt,nt,4%
COc1ccc(/C=C2\Sc3ccc(C(=O)N4CCCC4)cc3N(C)C2=O)cc1OC,-5,2.3µM*,-15%,?,7,9%
NS(=O)(=O)c1ccc(NC(=O)/C=C/c2cccc(Cl)c2)cc1,36,-7%,11µM*,22%,12,-2%
CCOc1ccc(NC(=O)CC2C(=O)N(c3ccccc3)C(=O)N2Cc2ccco2)cc1 (centres undefined),-12,8%,-27%,-65%,-6,-5%
FC(F)(F)c1nnc2ccc(NCc3ccccc3)nn12,-9,?,-5%,?,2,13%
O=C(COc1ccc(Cl)cc1)Nc1cccc(S(=O)(=O)NCc2ccco2)c1,nt,-30%,32µM*,-22%,nt,3%
